# In PubChem BioAssay AID686979 (National Center for Advancing Translational Sciences (NCATS), 2013):
# Screen size: about 420,000 compounds; about 50,000 (12%) were called active. Another 26% or so got no clear call; they are omitted. Many of the other results were omitted from the sample, so actives are more common in it than they were. A number with no mark means an inactive call. Calls follow the shape of the dose curve; as a rule, active = well fitted inhibition curve with a large enough effect; inconclusive = small, poorly fitted or top-dose-only effect; inactive = flat fitted curve, though single readings scatter.
# Assay: qHTS for Inhibitors of human tyrosyl-DNA phosphodiesterase 1 (TDP1): qHTS in cells in presence of CPT; also: nearly all actives have a fitted effect of over 55% in size
# Details: chicken DT40 Tdp1-/-;hTDP1 cells + 20 nM CPT, ATP luminescence, 48 h; series mostly up to 46.2 µM; activity change, negative = growth inhibition: at the top concentration
# Procedure, shortened: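 Chicken DT40 Tdp1-/- cells stably complemented with human TDP1 were seeded at 400 cells/well in medium containing 20 nM camptothecin, exposed to pin-transferred compounds, and grown at 37 °C for at least 48 hr. Viability was read as ATP luminescence.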
# % is scaled to controls: 0 for no effect and ±100 for the full control effect; potency is read from the fitted curve at half-maximal effect.
SMILES,"activity change, negative = growth inhibition [%]",Potency
O=C(NCCCN1CCCC1=O)c1cccc(S(=O)(=O)NCc2ccccc2)c1,5.09,
O=C(O)/C=C/c1cn(-c2ccccc2)nc1-c1cccs1,-7.54,
CN(C)c1ccc(C(CC(=O)O)C(=O)O)cc1 (stereo not given),-3.14,
COCc1c(C(=O)OCC(=O)Nc2ccc(OC(F)F)cc2)oc2ccccc12,-15.4,
CCCC(=O)Nc1ccc2c(c1)nc1n2CCSC1,-0.992,
CCOC(=O)C1=C(C)c2ccccc2OC1(C)C(=O)OCC (stereo not given),-15.8,
O=C(CSc1cn(CC(=O)N2CCOCC2)c2ccccc12)Nc1ccccc1,-7.68,
CC1CN(C(=S)Nc2ccc(Br)cc2Cl)CC(C)O1 (stereo not given),-1.84,
O=C(Oc1ccc(Br)cc1C(=S)N1CCOCC1)c1cccc([N+](=O)[O-])c1,-14.6,
CNc1nc(Nc2ccc(C)c(Cl)c2)nc(N)c1[N+](=O)[O-],0.15,
COc1ccc(Cl)cc1-n1c(=S)sc2c(=O)n(-c3ccc(F)cc3)c(SCC(=O)O)nc21,0.94,
Cc1cc(F)ccc1N1CCC(N2CCN(C)C(CCO)C2)CC1 (stereo not given),-17.2,
COc1ccc(OC)c(NC(=O)c2cccc(S(=O)(=O)N3CCN(C(C)=O)CC3)c2)c1,4.49,
O=C(NNS(=O)(=O)c1ccc(F)cc1)c1cnccn1,13.9,
COc1ccccc1N(C)S(=O)(=O)c1ccc(Cl)c(C(=O)N2CCC(C(N)=O)CC2)c1,-26.7,
O=C(NC(Nc1nc2ccc([N+](=O)[O-])cc2s1)(C(F)(F)F)C(F)(F)F)c1ccccc1,,0.461 µM (active)
COc1ccc2c(CC(=O)NNC(=O)c3ccccc3F)coc2c1,-0.595,
CNC(=O)C[C@H]1C(=O)N(Cc2ccccc2)C[C@@H]1CSC,-20.4,
CCc1ccc(-c2nn(-c3ccccc3)cc2CSC(=N)N)cc1,,16.4 µM (active)
Cc1cc(NCc2cccnc2)no1,-0.255,
O=C(NC1=NCCS1)c1ccc(Cl)s1,-8.25,
C=CCn1c(SCC(=O)Nc2ccc(NC(C)=O)cc2)nc2sc(C)c(C)c2c1=O,-7.85,
CCOc1ccc(C(CC(=O)O)n2cnnn2)cc1OC (stereo not given),1.9,
S=C(NCc1ccco1)Nc1ccc2c(c1)OCCO2,-11.7,
CCCC(=O)N1CCN(c2nc3c(OC)ccc(C)c3s2)CC1,-28.7,

SMILES,"activity change, negative = growth inhibition [%]",Potency
Cc1noc(C)c1-c1nc(CSc2ccc(Cl)cc2)no1,8.49,
COc1ccc(NC(=O)CSc2nnc(Cc3ccccc3)c(=O)n2N)cc1,-9.25,
COc1ccc([N+](=O)[O-])cc1N(CC(O)CN(CC(C)C)CC(C)C)S(=O)(=O)c1ccc(C)cc1 (stereo not given),,25.9 µM (active)
Cc1ccc(C)c(NC(=O)c2ccc3nccnc3c2)c1,2.67,
CCOC(=O)c1sc(NC(=O)/C=C/c2ccc(C(C)C)cc2)c(C(=O)OCC)c1C,5.17,
COC(=O)COc1cccc2c(=O)n(CC(=O)NCCc3ccc(OC)c(OC)c3)ccc12,1.3,
COc1ccc(N2CCN(c3cc(C)nc4nncn34)CC2)cc1,,13 µM (active)
CC=CCn1c(SCCCc2ccccc2)nc2c1c(=O)[nH]c(=O)n2C,,20.6 µM (active)
CNC(=S)NNC(=O)c1sccc1OCc1ccccc1,-5.88,
O=C(O)c1[nH]c2ccccc2c1C(c1cccc(O)c1)c1c(C(=O)O)[nH]c2ccccc12,-4.46,
C=CC[C@@H](CC(=O)N[C@H](CO)Cc1ccccc1)C(=O)N[C@@H](COC(=O)[C@@H](CC=C)Cc1ccc(F)cc1)Cc1c[nH]c2ccccc12,,16.4 µM (active)
C=CCn1c(CNC(=O)c2ccco2)nnc1SCC(=O)c1ccc(OC)cc1,-26.5,
O=C(c1ccncc1)N1CCN(c2ccc3ccccc3n2)CC1,-24.9,
COc1ccc(N(CC(=O)N2CCOCC2)S(=O)(=O)c2ccccc2)cc1Cl,1.17,
CC(=O)c1nnn(-c2ccc(Cl)cc2C#N)c1C,0,
O=C(NCc1ccc2c(c1)OCO2)c1sccc1Br,13,
CN(C(=O)c1ccc2c(c1)N(Cc1cccc(Cl)c1)C(=O)c1ccccc1S2=O)C1CCCCC1 (stereo not given),,18.4 µM (active)
CCOc1ccc(N(CC(=O)NCCc2ccc(F)cc2)S(=O)(=O)c2ccccc2)cc1,,20.6 µM (active)
CCOc1cccc(/C=N/NC(=S)NCCN2CCOCC2)c1O,,4.11 µM (active)
CN(C(=O)c1c(Cl)cnn1C)C12CC3CC(CC(C3)C1)C2,6.33,
COC(=O)[C@]1(S(=O)(=O)c2ccccc2)C[C@@H]2ON=C(c3ccc(OC)cc3)[C@@H]2C1,-13.2,
Cc1ccc(S(=O)(=O)N2CCC(C(=O)OCC(=O)N(C)c3ccccc3)CC2)cc1C,-3.59,
O=C(O)/C=C/c1ccc(S(=O)(=O)N2CCCCCC2)cc1,9.25,
O=C(COc1ccc(Br)cc1F)NCC1(N2CCCCC2)CCCCC1,-7.8,
COc1ccc(C(=O)n2nc(-c3ccc(C)cc3)nc2N)cc1OC,,13 µM (active)
